Screening results deposited in PubChem by National Center for Advancing Translational Sciences (NCATS).
Sampled rows, rich in hits. Any-hit rate of the full collection: about 2.9%.
DRD3 agonist = agonists of human D3 dopamine receptor | D3R DiscoveRx beta-arrestin cells, luminescence, 90 min | P35462 | max activation, % | 410,000 compounds, 0.58% hits; in the data active = max activation above about 30%; also: 0% is about no effect
Target sequence (P35462 whole entry, looked up): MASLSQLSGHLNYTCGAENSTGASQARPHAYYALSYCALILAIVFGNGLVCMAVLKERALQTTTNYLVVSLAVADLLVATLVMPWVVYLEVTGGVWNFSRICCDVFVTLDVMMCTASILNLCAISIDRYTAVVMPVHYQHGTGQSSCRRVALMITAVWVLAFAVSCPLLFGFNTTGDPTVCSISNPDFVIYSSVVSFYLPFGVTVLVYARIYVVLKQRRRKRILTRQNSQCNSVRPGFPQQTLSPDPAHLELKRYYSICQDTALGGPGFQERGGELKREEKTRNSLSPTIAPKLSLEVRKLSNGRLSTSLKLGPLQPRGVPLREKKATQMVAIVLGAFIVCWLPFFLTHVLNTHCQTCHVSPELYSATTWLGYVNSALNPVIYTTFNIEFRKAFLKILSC
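Cells at 1500/well, incubated overnight, then treated with pinned compounds (dopamine as control) for 90 min at 37 degrees C. DiscoveRx reagent added for 30 - 60 minutes at room temperature; luminescence read.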
IDH1 R132H inh = human IDH1 R132H inhibition. IDH1-R132H enzyme, NADPH consumption, diaphorase/resazurin fluorescence. Potency, µM (titrated, usually from 76.6 µM), for inactives: at the top dose activity change, negative = inhibition, usual class: inhibitors. 390,000 compounds, 0.093% hits; also: potency is read from the fitted curve at half-maximal effect; % is scaled to controls: 0 for no effect and ±100 for the full control effect; nearly all actives have a fitted effect of over 65% in size
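IDH1-R132H (0.5 ug/mL) preincubated 30 min with compound, then NADPH (0.016 mM) and alpha-KG (2 mM) added; 80 min at RT, pH 7.5. Remaining NADPH coupled via diaphorase/resazurin to fluorescence (540/590 nm); concentration-response curves normalized to no-enzyme control.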
Integrin act MD = integrin-mediated muscular dystrophy alleviation activation. Potency, µM (doses to about 38.3 µM), inactives show at the highest dose activation, hits mostly activators. 350,000 compounds, 0.064% hits. alpha7betagal myoblasts, beta-gal FDG fluorescence, 48 h. AID 624291;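 also: potency is read from the fitted curve at half-maximal effect; 100% = response of the positive control SU9516; nearly all actives have a fitted effect of over 60% in size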
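alpha7betagal+/- myoblasts (passage 13, 250/well) treated 48 h at 37C with compounds at 1:260 dilution of DMSO stock. Lysed, then beta-galactosidase activity read as FDG fluorescence (ex 480/em 540) after 30 min, with pre-read for autofluorescence.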
B2AR arrestin = agonists driving beta-arrestin recruitment to human beta2-adrenergic receptor; P07550; Potency, µM (series often up to 46.1 µM), without a hit: top-dose activation, hits mostly activators; beta-arrestin recruitment to beta2AR, cell-based reporter; 330,000 compounds, 0.02% hits;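 also: potency is read from the fitted curve at half-maximal effect; 0% = DMSO controls and full agonism = EC100 isoproterenol or metaproterenol; nearly all actives have a fitted effect of over 65% in size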
D3 antag = D3 dopamine receptor (human) antagonism; P35462; D3R cells, DiscoveRx beta-arrestin luminescence, antagonist mode; stronger effect = lower value; max response, negative = inhibition, %; 360,000 compounds, 2.5% hits; AID 652054; in the data active = max response below about -50%; inconclusive = no clear call, values can overlap the other calls; also: % is scaled to controls: 0 for no effect and ±100 for the full control effect
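Cells expressing the human receptor were seeded at 1500 cells/well, incubated overnight at 37 degrees C in 5% CO2, then exposed to library compounds with dopamine controls for 90 minutes at 37 degrees C before luminescent detection.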
Active calls of the source: *; ? = inconclusive; nt = not tested or not shown; [ ] = another dose, or the depositor's remark. Unless noted, calls follow the shape of the dose curve; as a rule, active = well fitted curve in the direction sought with a large enough effect; inconclusive = small, poorly fitted or top-dose-only effect, or another doubt; inactive = no such curve, though single readings can be large; an effect the other way counts as inactive or inconclusive.

SMILES	DRD3 agonist	IDH1 R132H inh	Integrin act MD	B2AR arrestin	D3 antag
O=C(NC1CCN(Cc2ccc(Cl)c(Cl)c2)CC1)c1ccccc1	-20.5	4.3%	-7.0%	0.5%	-99.5*
CC(=O)OC[C@H]1O[C@@H](O/N=C/[C@@H](C)[C@H](OCc2ccccc2)C(C)C)[C@H](OC(C)=O)[C@@H](OC(C)=O)[C@@H]1OC(C)=O	nt	nt	nt	0.2%	nt
O=C(CN(C(=O)CCC(=O)Nc1ccccn1)c1cccc(F)c1)NCc1ccc2c(c1)OCO2	9.4	-4.2%	0.0%	0.2%	-7.6
COc1ccc(/C=C\C(=O)NCC(=O)N/N=C/c2ccc(O)cc2O)cc1	3.8	-5.5%	26.1%	-0.2%	-7.0
Cn1c(=O)[nH]c(=O)c2c1nc1n2CCN1c1ccccc1	44.6*	20.1%	nt	nt	nt
Nc1nc(-c2ccc(Cl)cc2)c(N=Nc2ccc(S(=O)(=O)N3CCOCC3)cc2)s1	-0.4	-1.5%	-12.9%	0.0%	-53.6*
O=C(Cn1nc(C(F)(F)F)c2c1CCCC2)NC1CCCC1	-5.3	-0.4%	-6.2%	-0.4%	-55.1*
Cc1cc(C)nc(SCc2ccc([N+](=O)[O-])cc2)n1	-2.6	7.7%	0.3%	-0.7%	1.6
FC(F)OC(Cl)C(F)(F)F (configuration not stated)	11.1	nt	nt	nt	nt
Cc1c(C(=O)Nc2c(F)cccc2F)sc2ncn(Cc3ccccc3F)c(=O)c12	7.6	8.3%	nt	nt	nt
COc1ccccc1/C=C\C(=O)NCC(=O)N/N=C/c1cccc(OC)c1O	-15.9	-14.0%	-55.2%	0.1%	?
Cc1cc(O)c(CN2CCN(c3ccccc3)CC2)c2oc(=O)cc(C)c12	-5.1	nt	nt	nt	nt
O=C1/C(=C/c2ccccc2[N+](=O)[O-])COc2ccccc21	-12.5	5.2%	-59.0%	-0.4%	-70.7*
Cc1cc(C(=O)N2CCN(Cc3ccc4c(c3)OCO4)CC2)cs1	-30.6	11.1%	9.6%[7.66 µM]	-0.6%	-91.7*
COc1ccc(C(NC(=O)C2CCN(CCOc3ccc(Cl)cc3Cl)CC2)c2ccccn2)cc1 (configuration not stated)	-24.4	nt	nt	nt	-69.6*
Cc1ccccc1CN(C)CCc1ccccn1	-5.7	-8.2%	42.8%	0.2%	-12.7
CC(CN1CCCC1)OC(=O)Cc1ccc(Cl)cc1 (configuration not stated)	-12.9	1.1%	6.5%	-0.6%	-2.3
O=C(CSc1nncn2c1cc1sccc12)Nc1ccc(Br)cc1F	-3.0	-3.7%	nt	nt	nt
CC(=O)N1CCc2cc(S(=O)(=O)NC(Cc3ccccc3)C(=O)Nc3cc(C)cc(C)c3)ccc21 (configuration not stated)	-3.6	-8.8%	nt	nt	nt
c1ccc(N2CCN(Cc3cnc(N4CCOCC4)s3)CC2)cc1	-9.6	5.3%	3.3%	-0.1%	?
CC(C)c1nc2sc3c(=O)[nH]cnc3c2c2c1CCC2	52.0*	2.9%	3.2%	0.2%	6.5
O=C(NCC(c1cccnc1)N1CCc2ccccc21)c1cccc(F)c1 (configuration not stated)	-10.1	19.6%	nt	nt	nt
CC(NC(=O)NC(=O)c1ccc(Cl)cc1)c1ccccc1 (configuration not stated)	-14.1	2.0%	-16.5%	-0.3%	?
COc1cccc(N2CCN(C(=O)c3ccc(Cn4c(=O)[nH]c5cc(OC)c(OC)cc5c4=O)cc3)CC2)c1	-8.6	-7.8%	nt	nt	nt
O=[N+]([O-])c1ccccc1OCCN1CCCC1	-12.6	-4.6%	2.6%	0.3%	-61.2*
SMILES	DRD3 agonist	IDH1 R132H inh	Integrin act MD	B2AR arrestin	D3 antag
CCCc1c(C(=O)N/N=C(\C)c2ccccn2)nnn1-c1nonc1N	-13.1	-6.6%	-18.3%	nt	-84.9*
COc1ccc(C(C)(C)C)cc1S(=O)(=O)N1CCC(C(N)=O)CC1	-8.4	5.7%	-0.3%	-0.5%	-52.4*
CCOc1ccc(S(=O)(=O)NCCC(=O)NCC(c2cccs2)N2CCOCC2)cc1 (configuration not stated)	1.5	-1.5%	2.24µM*	-0.8%	2.8
CC1CN(S(=O)(=O)c2ccc(C(=O)OCc3ccc(C#N)cc3)cc2)CC(C)O1 (configuration not stated)	1.4	-7.5%	-20.6%	0.1%	-6.2
OCCc1ccc(-c2ccc(Cl)cc2)o1	8.2	0.5%	-7.0%	0.0%	5.7
Clc1ccc(-c2ccc(CN3CCCCC3)o2)cc1	-6.4	0.0%	-7.9%	-0.5%	-106.2*
COc1ccc(C(=O)NCCN2CCC(n3c(=O)[nH]c4ccccc43)CC2)cc1F	-10.7	nt	nt	nt	-91.2*
COc1ccc(Cl)cc1NC(=O)C1CCCN(c2ncnc3onc(C)c23)C1 (configuration not stated)	7.8	15.1%	nt	nt	nt
Cc1cccnc1NCc1ccc(O)c2ncccc12	-18.5	5.4%	-40.9%	?	-50.6*
Cc1ccc(OCCN2CCNCC2)c([N+](=O)[O-])c1	-11.2	-1.9%	2.3%	-0.4%	-86.6*
C=C1SC(Nc2c(C)cc(C)cc2C)=NC12CCCCC2	-24.5	-0.9%	-56.4%	-0.3%	-54.4*
CCS(=O)(=O)c1nc(S(=O)(=O)c2ccc(Cl)cc2)c(NCc2ccc(Cl)cc2)s1	-14.0	-6.4%	nt	nt	nt
CN1CCN(CCC(=O)N/N=C/c2ccccc2F)CC1	8.3	-4.1%	-3.4%	-0.1%	3.4
COc1cc(C2c3c(-c4ccccc4)n[nH]c3C(=O)N2c2ccccc2)ccc1O (configuration not stated)	-2.4	-15.3%	6.9%	-0.4%	13.1
COc1ccc(N2CC(O)(c3ccc(OC(F)F)cc3)[N+]3=C2CCCC3)cc1 (configuration not stated)	-14.1	0.0%	-53.7%	0.5%	-50.2*
O=C(Nc1ccc(F)cc1)C(c1cc2ccccc2o1)N1CCN(c2cccc(C(F)(F)F)n2)CC1 (configuration not stated)	5.0	nt	nt	nt	2.8
C#CC(C)(CC)NC(=O)c1cnn2c(C(F)F)cc(-c3ccccc3OC)nc12 (configuration not stated)	63.7*	9.5%	nt	nt	nt
CCOC(=O)C(CCCCOc1cccc(CC)c1)C(=O)OCC	9.5	10.6%	6.4%	-2.0%	-18.1
COc1ccc(CN2C3CCC2CC(NC(=O)c2cc(OC)c(OC)c(OC)c2)C3)cc1 (configuration not stated)	-25.4	-1.6%	-2.8%	0.2%	-66.4*
Cc1ccc(OCC(O)Cn2c(=N)n(CCN3CCCCC3)c3ccccc32)cc1 (configuration not stated)	-10.4	3.4%	-70.2%	0.1%	-63.1*
O=C(c1cccn1-c1nnc(N2CCCC2)s1)N1CCN(c2ccc(F)cc2)CC1	-1.2	18.6%	nt	nt	nt
COc1ccc2ccc3c(c2c1)N=C[C@]1(O3)N(C)c2ccccc2C1(C)C	-2.1	17.8%	-53.5%	-0.1%	-70.3*
CCN(CC)C(=O)C1CCCN(C/C=C/c2ccccc2[N+](=O)[O-])C1 (configuration not stated)	-8.4	-4.5%	-10.6%	-0.3%	-11.8
